# TDP1 cell noCPT: qHTS for Inhibitors of human tyrosyl-DNA phosphodiesterase 1 (TDP1): qHTS in cells in absence of CPT; AID 686978, 2013; Potency, µM (titrated, usually from 46.2 µM), for inactives: top-dose activity change, negative = growth inhibition, actives largely listed as inhibitors; DT40 Tdp1-/- hTDP1 cells, no CPT, ATP luminescence, 48 h; 420,000 tested, 15% active; note: potency is the fitted concentration of half-maximal effect; nearly all actives have a fitted effect of over 55% in size
#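 Compound effects on proliferation are scored in DT40 Tdp1-/-;hTDP1 cells in the absence of CPT. ATP levels (CellTiter-Glo luminescence) are recorded after a ≥48 hr, 37 °C incubation.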
# TDP1 cell CPT: DT40-hTDP1 cell growth loss with CPT; 420,000 tested, 12% active; Potency, µM (titrated, usually from 46.2 µM), without a hit: top-dose activity change, negative = growth inhibition, usual class: inhibitors; chicken DT40 Tdp1-/-;hTDP1 cells + 20 nM CPT, ATP luminescence, 48 h; note: potency is the fitted concentration of half-maximal effect; nearly all actives have a fitted effect of over 55% in size
#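 Cell growth measured by CellTiter-Glo luminescence after a minimum 48 h, 37 C compound exposure with 20 nM CPT in Tdp1-knockout DT40 cells stably expressing hTDP1, seeded 400/well; qHTS titration format.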
# HT1080 IDH1KD tx: HT-1080 IDH1 knockdown cell toxicity (counter line). Potency, µM (titrated, usually from 46.1 µM), inactives show top-dose activity, negative = toxicity, actives largely listed as cytotoxic. 360,000 tested, 2% active. HT-1080 IDH1 knockdown viability, ATP luminescence, 48 h;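 note: potency is the fitted concentration of half-maximal effect; 0% = DMSO wells and -100% = cell-free medium wells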
#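 % activity derives from luminescence (CellTiter-Glo), normalised to DMSO and no-cell wells. HT-1080-IDH1KD cells, 750/well, had 48 h compound exposure at 37 °C.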
# HT1080-NT tox: kills 2HG-producing HT-1080-NT fibrosarcoma cells. HT-1080-NT fibrosarcoma viability, CellTiter-Glo ATP luminescence, 48 h. Potency, µM (series often up to 46.1 µM), without a hit: at the highest dose activity, negative = less viability, actives largely listed as cytotoxic. 360,000 tested, 1.6% active. AID 686970;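 note: NT is the 2HG producing partner of a matched IDH1 knockdown line; potency is the fitted concentration of half-maximal effect; 0% = DMSO-treated cells and -100% = media-only wells without cells; nearly all actives have a fitted effect of over 55% in size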
#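 HT-1080-NT; 750 cells/well; 5% FBS RPMI; 48 h compound, 37 degrees C; CellTiter-Glo luminescence; curve fitting and curve-class assignment.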
# IL1B secr inh: inflammasome signaling inhibition, IL-1 beta readout; THP-1 LPS/ATP IL-1B secretion, AlphaLISA, 16 h; active compounds read low; activity change, % at 57.5 µM; 360,000 tested, 4.7% active; AID 743279; in the data active = activity change below about -50%; inconclusive = mostly about -30% to -49%
#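 THP-1 cells pretreated 1 hr with compounds (up to 57.5 uM final), then stimulated with LPS (250 ng/mL final) plus ATP (1.25 mM final); secreted IL-1B measured by AlphaLISA after 16 hr, decreased signal indicating inhibition.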
# * = called active by the depositor; ? = inconclusive; . = no result shown; [ ] = remark or other dose. Only some compounds are listed: those with a hit (about 19% of all), similar ones and a draw of the others. Unless noted, calls come from the whole dose curve; as a rule, active = well fitted curve in the direction sought with a large enough effect; inconclusive = small, poorly fitted or top-dose-only effect, or another doubt; inactive = no such curve, though single readings can be large; an effect the other way counts as inactive or inconclusive. Unless noted, % is set by controls: 0 for no effect and ±100 for the full control effect.
SMILES,TDP1 cell noCPT,TDP1 cell CPT,HT1080 IDH1KD tx,HT1080-NT tox,IL1B secr inh
Cc1cc(C(=O)N/N=C/c2cccnc2)c(C)o1,-16%,-7%,11%,13%,7
Cc1cc([N+](=O)[O-])nn1CCC(=O)NC1CCCCCC1,-23%,0%,-1%,15%,7
CC1(C)CC(=O)C=C(NCCN2CCN(C(=O)Nc3ccccc3)CC2)C1,0%,-11%,-1%,-1%,-14
Cc1ccc2nc(N3CCN(C(=O)c4cccs4)CC3)c(C#N)cc2c1,15µM*,21µM*,-4%,-3%,-59*
COc1ccc(CNC(=O)CCC(=O)N2CCN(S(=O)(=O)c3cc([N+](=O)[O-])ccc3C)CC2)cc1,-4%,-18%,9%,9%,-7
COc1ccc(CCNC(=O)CCSCc2ccccc2F)cc1OC,-14%,-5%,10%,5%,3
COc1cc(Br)cc(-c2nc3c(c(=O)[nH]c(=O)n3Cc3ccccc3)n2C)c1O,23µM*,16µM*,-2%,-1%,28
CC(C)C1Oc2ccccc2N(CC(=O)N(C)C2CCCCC2)C1=O (stereo not drawn),?,?,-1%,-5%,-74*
CCn1c(=O)cc(SCC(=O)NCc2ccc(C)o2)c2ccccc21,13µM*,15µM*,?,-29%,38
N#C/C(=C\c1ccc([N+](=O)[O-])o1)c1nc2ccccc2[nH]1,0.82µM*,0.58µM*,5.8µM*,5.8µM*,-101*
COc1ccc(C2c3ccc4ccccc4c3Oc3ncn(CCN4CCOCC4)c(=N)c32)cc1OC (stereo not drawn),15µM*,18µM*,-27%,-14%,-52*
Cc1cccc(-c2nc3c(cnn3-c3ccccc3)c(=O)n2-c2ccc(Cl)cc2)c1,15µM*,?,.,.,.
Cc1nnc2n(Cc3ccccc3)c(=O)c3c4c(sc3n12)COC(C)(C)C4,?,-12%,-2%,-2%,-7
CC(C)CN1CCCC2(CCN(S(=O)(=O)c3ccccc3)CC2)C1,-18%,6%,.,.,.
CC(C)N(Cc1ccccc1)C(=O)c1nc(-c2ccc(Cl)cc2)n2c1CCCCC2,18µM*,9.2µM*,.,.,.
Cc1ccccc1C1=Nn2c(nnc2-c2ccco2)SC1,2%,-27%,1%,9%,24
CCOC(=O)c1ccc2c(c1)N(CC#N)C(=O)C(C)(C)O2,-12%,?,3%,0%,10
Cc1ccc(-c2nc3ccccn3c2NC(=O)c2ccco2)cc1,0%,-8%,-2%[9.24 µM],-1%,-7
O=C(Oc1oc(-c2ccco2)nc1C=Nc1ccccc1)c1ccoc1,12µM*,5.2µM*,-3%,-5%,-68*
Cc1ccc(F)cc1NC(=O)CCNC(=O)c1ccc([N+](=O)[O-])cc1,?,-23%,6%,3%,-74*
O=C1C(Cl)=C(N2CCC(C(=O)O)CC2)C(=O)c2ccccc21,16µM*,15µM*,?,?,0
CCOc1cc(N2CCOCC2)c(OCC)cc1NC(=O)c1ccc(S(=O)(=O)N(C)C)cc1,?,?,11%,-12%,-14
O=C(c1ccccc1NS(=O)(=O)c1ccc([N+](=O)[O-])cc1[N+](=O)[O-])N1O[C@@H]2C=C[C@H]1C2,9.2µM*,9.2µM*,-2%,-2%,-72*
COc1ccc(-c2nnc(SCC(=O)NCc3ccc(C)cc3)nc2-c2ccc(OC)c(OC)c2)cc1OC,18µM*,15µM*,.,.,.
C=C(C)Cn1c2ccc(NC(=O)NCc3ccccc3)cc2c(=O)n1C,-5%,-10%,15%,21%,-2
SMILES,TDP1 cell noCPT,TDP1 cell CPT,HT1080 IDH1KD tx,HT1080-NT tox,IL1B secr inh
COc1ccc(CC(N)c2csc(NC(=O)Nc3ccccc3C(C)C)n2)cc1 (stereo not drawn),16µM*,8.2µM*,?,?,?
O=C(CCS(=O)(=O)c1ccccc1)Nc1cccc(-c2nc3ccccc3s2)c1,18µM*,?,-29%,-12%,103
O=C(COc1ccc(Cl)cc1)N1CCN(C(=O)c2cccs2)CC1,-27%,-16%,-9%,2%,-73*
O=C(c1cccc(S(=O)(=O)N2CCc3ccccc32)c1)N1CCOCC1,?,-30%,12%,-3%,-9
COc1cccc(NC(=O)Cn2nc(C)c3c(C)n(-c4ccccc4)nc3c2=O)c1,-13%,-6%,.,.,.
COc1cc(C2c3c([nH]c(=O)[nH]c3=O)Nc3ccc4ccccc4c32)cc(OC)c1OC (stereo not drawn),-22%,0%,-26%,?,-92*
CC(=O)N1c2ccc(S(=O)(=O)NCCc3ccc(Cl)cc3)cc2CC1C (stereo not drawn),?,?,-8%,-23%,8
CC(C)(O)C(=O)NNC(=S)NCc1ccco1,-8%,-7%,-3%,0%,0
O=C(CCC1N=C2c3ccccc3N=C(SCc3ccccc3Cl)N2C1=O)NCCc1ccccc1 (stereo not drawn),-30%,?,.,.,.
Cn1c(=O)c2c(SCC(=O)NCc3ccco3)nc(-c3ccccc3Cl)nc2n(C)c1=O,23µM*,?,0%,-1%,3
COc1ccc(Br)cc1C(=O)Nc1ccccc1N1CCCC1,?,?,-4%,?,-2
O=C1/C(=C/N(C(=O)c2ccco2)c2ccc(Cl)cc2)Sc2ccccc21,16µM*,23µM*,1%,-12%,?
N#C/C(C(=O)Nc1ccc(Cl)cc1)=C(/S)Nc1ccccc1,12µM*,15µM*,?,?,?
O=C(Cc1cccc2ccccc12)N/N=C/c1ccc(F)cc1,?,?,-35%,-29%,22
O=C(CC(Cc1ccccc1)C(=O)O)Nc1cccc(C(F)(F)F)c1 (stereo not drawn),-16%,2%,-5%,3%,17
O=C(COC(=O)CN1CCSC1=O)Nc1ccc(F)cc1Cl,-2%,-20%,18%,7%,0
Cc1onc(-c2ccccc2Cl)c1C(=O)Nc1cccc(-c2cn3cccnc3n2)c1,16µM*,?,-23%,-1%,0
Cc1sc2nc(C3CC3)nc(SCC(=O)N3CCc4ccccc4C3)c2c1C,21µM*,?,-6%,-1%,-75*
CSc1nnnn1-c1ccc(Cl)cc1,3%,8%,5%,3%,5
Cn1cnc(S(=O)(=O)N2CCC(C(=O)NCc3ccccc3Cl)CC2)c1,-5%,6%,.,.,.

# Bioassay records deposited in PubChem BioAssay by National Center for Advancing Translational Sciences (NCATS).
